Bioassay records as filed in PubChem BioAssay.
Rows were chosen to be rich in hits. Some 1.4% of all compounds tested hit in one or more screens of this group.
N370S GC = N370S glucocerebrosidase modulation, Gaucher chaperone candidate; P04062; N370S GC spleen homogenate, 4MU-glucoside fluorescence; Potency, µM (titrated, usually from 59.4 µM), actives largely listed as inhibitors; hit rate 0.092% among 330,000
A-T KAP1 phos = candidate therapy for ataxia-telangiectasia; F2112 A-T fibroblasts, KAP-1 phosphorylation AlphaLISA; neocarzinostatin DNA damage 30 min before lysis; Potency, µM (top dose mostly 57.5 µM), actives largely listed as activators; hit rate 0.19% among 320,000; AID 485349; note: nearly all actives have a fitted effect of over 45% in size
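ATM-like activity read as KAP-1 phosphorylation via AlphaLISA donor/acceptor antibody pairs after lysis and 6 hr at 25C. Cells were ATM-null patient fibroblasts (F2112, hTERT), dosed 60 min, then exposed to the DSB inducer NCS for 30 min.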
rTrxR1 inhibitor = blocks rat thioredoxin reductase 1. O89049. recombinant rTrxR1, NADPH fluorescence consumption, selenite substrate. Potency, µM (titrated, usually from 114 µM), hits mostly inhibitors. hit rate 1% among 390,000. AID 588453; note: nearly all actives have a fitted effect of over 65% in size
Target sequence (O89049 whole entry, looked up): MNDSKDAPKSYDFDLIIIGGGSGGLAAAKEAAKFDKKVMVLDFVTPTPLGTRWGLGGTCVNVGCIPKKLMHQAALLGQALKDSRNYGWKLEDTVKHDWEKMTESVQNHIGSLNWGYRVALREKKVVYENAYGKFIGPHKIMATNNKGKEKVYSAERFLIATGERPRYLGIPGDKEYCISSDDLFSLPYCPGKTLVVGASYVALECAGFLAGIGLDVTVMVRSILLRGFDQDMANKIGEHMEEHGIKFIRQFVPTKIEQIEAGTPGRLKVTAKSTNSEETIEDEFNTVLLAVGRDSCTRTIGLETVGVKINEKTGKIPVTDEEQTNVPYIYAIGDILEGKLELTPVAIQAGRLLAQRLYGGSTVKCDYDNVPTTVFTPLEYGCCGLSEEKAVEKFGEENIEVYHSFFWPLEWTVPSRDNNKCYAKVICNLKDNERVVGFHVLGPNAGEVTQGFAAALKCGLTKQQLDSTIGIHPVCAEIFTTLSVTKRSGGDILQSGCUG
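Rat TrxR1 (90 nM in the dispensed reagent) was pre-reduced with 400 uM NADPH for 5 min at room temperature, then incubated with compound for 15 min. After 400 uM selenite was added, NADPH fluorescence (Ex 340/Em 450 nm) was followed for 8 min.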
Pin1 inh = inhibitors of human Pin1; Pin1 FP peptide displacement, HiFluor488, 10 min; Q13526; Potency, µM (top dose mostly 115 µM), most hits filed as inhibitors; hit rate 0.009% among 390,000; AID 504891; active = well fitted inhibition curve with a large enough effect in the polarisation, with a control signal flat, not every such curve was filed as active; inconclusive = small, poorly fitted or top-dose-only effect, or effect the other way, or a change in a side signal; inactive = no such curve, though single readings can be large or run the other way; the % refers to the polarisation
Target sequence (Q13526 whole entry, looked up): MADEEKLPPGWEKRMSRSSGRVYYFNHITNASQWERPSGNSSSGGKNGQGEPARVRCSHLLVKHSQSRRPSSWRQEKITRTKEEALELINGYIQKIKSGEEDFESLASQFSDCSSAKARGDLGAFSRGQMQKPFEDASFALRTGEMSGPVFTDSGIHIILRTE
pAkt inh = blocks phosphorylation of Akt; hit rate 0.32% among 360,000; Neuro2A IGF-stimulated pAkt S473 HTRF, 20 min; stronger effect = lower value; AID 651550; activity change, % for hits at 50 µM; in the data active = activity change below about -80%; inconclusive = mostly about -51% to -80%
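Single-point screen (50 µM final compound) in Neuro2A cells stimulated 20 min with 6 nM IGF at 37 deg C. After lysis, Ser473-phosphorylated Akt read by HTRF (ex 330 nm, em 615/665 nm) as the 665/615 ratio.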
TrxR1 substrate = is turned over as a substrate by rat TrxR1. Potency, µM (top dose mostly 114 µM). hit rate 0.01% among 390,000. purified TrxR1 substrate turnover, NADPH consumption readout; note: nearly all actives have a fitted effect of over 50% in size
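Rat TrxR1, dispensed at 90 nM, was prereduced with 400 uM NADPH (final) for 5 min at ~22 deg C, then incubated with compound 15 min before 400 uM selenite. A first-read NADPH fluorescence drop versus no-compound background flagged substrates.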
Hits are given with their value; i = inactive; ? = inconclusive; nt = not tested or not shown; [ ] = dose if it differs, or a comment. Unless noted, calls come from the whole dose curve; as a rule, active = well fitted curve in the direction sought with a large enough effect; inconclusive = small, poorly fitted or top-dose-only effect, or another doubt; inactive = no such curve, though single readings can be large; an effect the other way counts as inactive or inconclusive.

SMILES | N370S GC | A-T KAP1 phos | rTrxR1 inhibitor | Pin1 inh | pAkt inh | TrxR1 substrate
Cc1nc(=S)c2ccccc2[nH]1 | i | i | i | i | nt | i
Cc1ccc(C(=O)O)cc1NC(=S)NC(=O)c1ccc(-c2ccccc2)cc1 | i | i[11.5 µM] | 40µM | ? | i | i
NC(=O)C1CCN(c2ncc(-c3ccc4c(c3)OCCCO4)s2)CC1 | nt | nt | nt | i | nt | nt
Cc1cc(C(=O)N/N=C/c2ccc(N(C)C)o2)cs1 | i | i | 14µM | i | i | i
CCOC(=O)N1CCC(NC(=O)c2ccc3c(c2)N(Cc2cc(C)ccc2C)C(=O)c2ccccc2S3(=O)=O)CC1 | nt | nt | i | i | nt | i
C#CCOCCOCCOCCNc1nc(N2CCN(C(=O)[C@H](CCC(=O)O)n3cc(C(N)CC(C)C)nn3)CC2)nc(N2CCN(C(=O)[C@H](Cc3cc4ccccc4[nH]3)n3cc(C(N)CC(C)C)nn3)CC2)n1 (stereo not given in full) | i | i | 28µM | i | i | i
Cc1ccc2c(c1)C(=O)CC(O)(C(F)(F)F)O2 (stereo not given) | i | 3.55µM | i | i | i | i
Cc1ccc(C(=O)NC(=C(Cl)Cl)S(=O)(=O)c2ccc(Cl)cc2)cc1 | i | i | 32µM | ? | i | i
O=[N+]([O-])c1ccc(/C=N/N=C/c2ccc([N+](=O)[O-])o2)o1 | i | i | 2.51µM | i | i | i
O=C(Nc1ccc2nc(-c3ccco3)[nH]c2c1)c1cccs1 | i | i | 71µM | i | i | i
COc1ccc(C(c2nnnn2C2CCCCC2)N2CCN(c3ccc(OC)cc3)CC2)cc1 (stereo not given) | i | i | i | i | i | i
COc1ccccc1/C=C/c1nc2ccccc2s1 | nt | nt | i | nt | nt | i
CCOc1ccc(NC(=O)CN2CCN(Cc3ccccc3)S2(=O)=O)cc1 | nt | nt | i | i | nt | i
CCCCc1cc(=O)oc2cc(OC(C)C(=O)NCCN3CCOCC3)c(Cl)cc12 (stereo not given) | 20µM | i | i | i | i | i
CCCNC(=O)NC(=O)COc1c(F)c(F)cc(F)c1F | i | i | i | i | -102% | i
O=C(Nc1ccc(O)c2ncccc12)c1ccccc1F | nt | nt | nt | i | nt | nt
COc1cc(OC)cc(-n2nnnc2SCC(=O)NC2CCCC2)c1 | i | i | i | i | -115.1% | i
N#Cc1ccccc1NC(=S)NC(=O)c1cccnc1 | i | i | 3.5µM | i | i | i
CCN(CC)S(=O)(=O)c1cc(C(=O)Nc2nncs2)c(Cl)cc1Cl | i | i | i | i | i | i
O=C(CCSc1ccccn1)c1ccccc1 | i | i | 2µM | i | i | i
COC(=O)c1ccccc1NC(=O)c1noc2c1CSc1ccccc1-2 | nt | nt | 14µM | i | nt | i
CCOC(=O)C1=C(c2ccccc2)NC(N)=NC1c1ccc(OCc2ccc(C(=O)OC)cc2)cc1 (stereo not given) | 11.2µM | i | i | i | i | i
CC1=Nc2ccccc2/C1=C/c1ccc(N(C)C)cc1 | nt | nt | i | nt | nt | i
O=C(Nc1cccc(/C=C/c2nc3ccccc3c(=O)[nH]2)c1)c1ccccc1Cl | i | i | i | i | i | i
N#C/C(=C\c1ccc(F)c(Br)c1)C(=O)NC1CC1 | i | i | i | i | i | i
SMILES | N370S GC | A-T KAP1 phos | rTrxR1 inhibitor | Pin1 inh | pAkt inh | TrxR1 substrate
CC(=O)Nc1ccc(Nc2nc3c(S(=O)(=O)c4cccc(Cl)c4)nnn3c3ccsc23)cc1 | nt | nt | i | i | nt | i
O=C(c1ccc(Br)s1)N1CCN(C/C=C/c2ccccc2)CC1 | i | i | i | i | i | i
C=C1C=C(C(F)F)n2ncc(C(=O)NCc3ccc(OC)c(OC)c3)c2N1 | nt | nt | i | nt | nt | i
COc1cc(/C=C2\C(=O)ON=C2c2ccccc2)cc(Br)c1O | i | i | 11.2µM | i | i | i
CCC(NC(=O)OCc1ccccc1)C(=O)Oc1ccc2ccc(=O)oc2c1 (stereo not given) | ? | i | 50.1µM | i | i | i
CCN1CCN(CC(=O)Nc2ccc(C(C)=O)cc2)CC1 | i | 4.5µM | i | i | i | i
Cc1ccc(/C=C(\C#N)C(=O)Nc2ccc(Br)cc2)o1 | nt | nt | i | ? | nt | i
CC(=O)O[C@H]1CC(C)(C)C(=C=C/C(C)=C/C=C/C(C)=C/C=C/C=C(C)/C=C/C=C(\C)C(=O)C[C@@]23O[C@]2(C)C[C@@H](O)CC3(C)C)[C@](C)(O)C1 | i | i | 35µM | i | i | i
COc1ccc(C(NC(=O)/C=C\c2ccco2)c2ccc(OC)c(OC)c2)cc1 (stereo not given) | i | i | 8.91µM | i | i | i
O=C1C=C(c2ccccc2)C(=O)N1Nc1ccccc1 | i | i | 3.2µM | i | i | i
Cc1cccc(Nc2nnc(-c3ccc(C)c(S(=O)(=O)NCC4CCCO4)c3)c3ccccc23)c1 (stereo not given) | nt | nt | i | i | nt | i
CCCN1C(C(=O)c2ccccc2)=C(OC(=O)COc2ccccc2)c2ccccc2S1(=O)=O | nt | nt | ? | i | nt | i
Cc1ccc(C(=O)Nc2sc3c(c2C(=O)O)CCCCC3)o1 | i[2.35 µM] | 10µM | i | i | i | i
O=C(NCc1ccco1)c1cc2c(s1)CSC2 | i | i | 7.94µM | ? | i | i
COC(=O)C1=C(C)N(C)C(=O)/C1=C\c1ccco1 | i | i | 25.1µM | i | i | i
CCOc1ccc(NC(=O)C2CCCN(S(=O)(=O)c3ccc(Br)s3)C2)cc1 (stereo not given) | nt | nt | i | i | nt | i
Cc1cc(C)n2nc(CNS(=O)(=O)c3ccccc3)nc2n1 | nt | nt | i | i | nt | i
COc1cc(OC)c(C#N)c(S(=O)(=O)Cc2ccccc2)c1 | i | i | i | i | i | i
O=C1c2ccsc2SCCN1Cc1ccc(Cl)cc1Cl | i | i | i | i | -106% | i
COC(=O)c1cc(-c2ccc(C)o2)nc2ccccc12 | i | i | 32µM | i | i | i
CCN1/C(=C/C=C/C=C/c2sc3ccccc3[n+]2CC)Sc2ccccc21 | i | 32µM | ? | nt | nt | i
O=C(/C=C/c1ccco1)Nc1ccc(C(=O)N2CCOCC2)cc1 | i | i | 40µM | i | i | i
COc1cccc(NC(=O)CN2CCN(c3ccccc3F)CC2)c1 | i | i | i | i | -109.9% | i
Cc1ccc(C)c(OCC(=O)Nc2ccc(S(=O)(=O)Nc3onc(C)c3C)cc2)c1C | nt | nt | i | i | nt | i
Cc1ccc(S(=O)(=O)NCC23C=CC(O2)C2C(=O)N(c4ccccc4)C(=O)C23)cc1 (stereo not given) | i | i | 2.8µM | i | i | i
O=C(Nc1nc(Nc2cc(F)cc(F)c2)nc(NC2CCCC2)n1)OCc1ccccc1 | nt | nt | nt | i | nt | nt
C#CCOCCOCCOCCNc1nc(N2CCN(C(=O)[C@H](CCCCN)n3cc(CC(C)O)nn3)CC2)nc(N2CCN(C(=O)[C@H](Cc3ccc(O)cc3)n3cc(CCO)nn3)CC2)n1 (stereo not given in full) | nt | nt | i | i | i | i
COc1ccc(OC)cc1 | i | i | i | i | i | i
